According to PubChem BioAssay (NCATS):
Results filed as inconclusive are left out. A call without a number means that no potency is given here. Activity calls are given as the source filed them. Calls follow the shape of the dose curve; as a rule, active = well fitted inhibition curve with a large enough effect; inconclusive = small, poorly fitted or top-dose-only effect; inactive = flat fitted curve, though single readings scatter. Where a SMILES comes first, the peptide text is derived from it. Bridges are numbered along the chain shown (N, C = ends). [ ]: non-standard residue; d: D form. ξ: configuration not given here. ξPhe(βξ-Me) = CC(c1ccccc1)C(N)C(=O)O; NMeY = CN[CH](Cc1ccc(O)cc1)C(=O)O; GABA = NCCCC(=O)O

Assays:
[1] = target: Calcium and integrin-binding protein 1 (Homo sapiens) (UniProt Q99828); assay: Primary qHTS for Identification of Calcium Integrin Binding Protein 1 (CIB1) Competitor (AID 1508620);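 also: GST tagged CIB1 binding a fluorescein labelled alphaIIb integrin peptide tracer; top concentration of the series differs between compounds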
How it was run: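 Fluorescence polarization competition: GST-tagged CIB1 (1 uM final) preincubated with compound 15 min at room temperature, then FITC-labelled alphaIIb peptide (100 nM final) added. After 15 min at room temperature, polarization read at Ex 480/Em 540.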

[2] = Primary qHTS for inhibitors of nuclear receptor binding SET domain protein 2 (NSD2) in an isogenic RCH-ACV NSD2 p.E1099K mutant (9B) (AID 1645876); also: nearly all actives have a fitted effect of over 70% in size; also: potency is read from the fitted curve at half-maximal effect

Chain of Calcium and integrin-binding protein 1 (Homo sapiens) (Q99828 whole entry, looked up): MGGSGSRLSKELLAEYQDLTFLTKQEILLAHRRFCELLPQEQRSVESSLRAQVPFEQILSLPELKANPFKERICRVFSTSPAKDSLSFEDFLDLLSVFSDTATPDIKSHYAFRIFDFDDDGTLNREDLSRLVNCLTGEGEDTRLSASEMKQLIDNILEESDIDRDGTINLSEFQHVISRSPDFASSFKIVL

| Structure (SMILES) | Potency [1] | Potency [2] | activity change, negative = viability loss [2] | outcome [2] |
| --- | --- | --- | --- | --- |
| CCC(C)C(=O)OC1CC(O)C23C4OCC5(C(O)CC2C1(C)C(O)O4)C3C(=O)C(O)C1(C)C(O)(c2ccoc2)CC2OC251 (stereo not given) | inactive | 136 nM (active) | – | – |
| CC(C)C(C(=O)N(C)C(C)C(N)=O)N(C)C(=O)C1CCCN1C(=O)/C=C/C=C/C(O)C(C)O (stereo not given) | inactive | inactive | – | – |
| COc1ccc(N(C)c2nc(C)nc3ccccc23)cc1 | inactive | 13.2 nM (active) | – | – |
| CC12CCC3c4ccc(OC5OC(C(=O)O)C(O)C(O)C5O)cc4CCC3C1CCC2O (stereo not given) | inactive | inactive | – | – |
| CC1(C)CCCC2(C)C(C(=O)O)=CCC12 (stereo not given) | inactive | inactive | – | – |
| C=C1C(O)C(O)C2(CC3C(C)=CCC4C(C)(CO)CCCC34C)OC2C1O (stereo not given) | inactive | inactive | – | – |
| COc1c2c(c(C)c3c1C(=O)OC3)O[C@@]1(C)CC(O)C(C(C)(C)O)[C@](C)(CCC(=O)O)[C@H]1C2 (stereo not given in full) | inactive | inactive | – | – |
| COc1cc2c(cc1O)[C@H](c1ccc(O[C@@H]3O[C@H](CO)[C@@H](O)[C@H](O)[C@H]3O)c(OC)c1)[C@@H](CO)[C@](O)(CO)C2 | inactive | inactive | – | – |
| C=C(CO)C12OC1C1(C)C(=CC2=O)C(O)C(O)CC1C (stereo not given) | inactive | inactive | – | – |
| CC(C)(O)/C=C/C1=CC(=O)[C@@](C)(O)C[C@H]1O | inactive | inactive | – | – |
| CC1C(OC(=O)c2ccccc2)C(O)C2C(C(=O)O)=COC(OC3OC(CO)C(O)C(O)C3O)C12 (stereo not given) | inactive | inactive | – | – |
| CC1=C(C(=O)O)/C(=C\CO[C@@H]2O[C@H](CO)[C@@H](O)[C@H](O)[C@H]2O)C(OC(=O)/C=C\c2ccc(O)cc2)C1 (stereo not given in full) | inactive | inactive | – | – |
| C=CC(=O)N1CCN(C(=O)CNc2cc(I)c(Cl)cc2O)CC1 | inactive | 5150 nM (active) | – | – |
| CC(=O)N[C@H]1[C@H](O[C@H]2CC[C@@]3(C)C(CC[C@]4(C)C3CC=C3C5CC(C)(C)CC[C@]5(C(=O)O)[C@H](O)C[C@]34C)C2(C)C)O[C@H](CO[C@@H]2OC[C@H](O)[C@H](O)[C@H]2O[C@@H]2OC[C@@H](O)[C@H](O)[C@H]2O)[C@@H](O)[C@@H]1O (stereo not given in full) | inactive | – | -10% [at 9.23 µM] (inactive) | – |
| CC1CCC2(C(=O)O)CCC3(C)C(=CCC4C5(C)CCC(O)C(C)(CO)C5CCC43C)C2C1(C)O (stereo not given) | inactive | inactive | – | – |
| CC(=O)C=C=C1C(C)(C)CC(O[C@@H]2O[C@H](CO)[C@@H](O)[C@H](O)[C@H]2O)CC1(C)O (stereo not given in full) | inactive | inactive | – | – |
| COc1cc2c(cc1OC)[C@@H]1[C@H](O)[C@@H](OC)C=C3CCN(C2)[C@H]31 | inactive | 4500 nM (active) | – | – |
| Cc1c2cc(c(C(=O)O)c1C)OC1OC(C(O)C(O)C1O)C(O)C(O)C1OC(O2)C(O)C(O)C1O (stereo not given) | inactive | inactive | – | – |
| CC1NC(=O)CCCNC(=O)C(Cc2c[nH]c3ccccc23)NC(=O)C(C)NC(=O)C(C(C)C)NC(=O)C(C(C)c2ccccc2)NC(=O)C(C(C)C)NC1=O (stereo not drawn) (cyclo([GABA]AV[ξPhe(βξ-Me)]VAW); configuration not given here) | inactive | inactive | – | – |
| CC(=O)O[C@H]1[C@H](O[C@H]2[C@@H]3C=CO[C@@H](O[C@@H]4O[C@H](CO)[C@@H](O)[C@H](O)[C@H]4O)[C@@H]3[C@@]3(CO)O[C@@H]23)O[C@@H](C)[C@H](OC(=O)/C=C/c2ccccc2)[C@H]1OC(=O)/C=C/c1ccccc1 | inactive | – | – | inactive [at 9.23 µM] |
| CCC(C)C1NC(=O)C2CCCN2C(=O)C(NC(C)=O)C(C)OC(=O)C(Cc2ccc(OC)cc2)N(C)C(=O)C2CCCN2C(=O)C(C(C)C)NC1=O (stereo not given) (Ac-TPIVP[NMeY](Me); ester 1-C; configuration not given here) | inactive | inactive | – | – |
| CC(=O)O[C@@H]1C[C@H](O)[C@@]23CO[C@H](O)[C@]1(C)C2C[C@@H](O)[C@]1(C)C3C(=O)[C@H](OC(C)=O)[C@@]2(C)[C@H](c3ccoc3)C[C@H]3O[C@]321 (stereo not given in full) | inactive | 34.2 nM (active) | – | – |
| CCC(=O)O[C@H]1C(C)(C)[C@H]([C@@H](O)C(=O)OC)[C@]2(C)C(=O)[C@@]1(O)[C@H]1O[C@]13C1CC(=O)O[C@@H](c4ccoc4)[C@]1(C)CCC32 (stereo not given in full) | inactive | inactive | – | – |
| O=C(O)Cc1cn(C2OCC(O)C(O)C2O[C@@H]2O[C@H](CO)[C@@H](O)[C@H](O)[C@H]2O)c2ccccc12 (stereo not given in full) | inactive | inactive | – | – |
| CCCC(=O)O[C@@H]1[C@@H]2[C@@H](OC(C)=O)[C@]3(C)C(=O)[C@H]4[C@@H](OC(C)=O)C(C)(C)C[C@H]4[C@]3(C)C(=O)[C@@]2(OC(C)=O)C[C@@H]1C | inactive | inactive | – | – |
